Assay results taken from PubChem BioAssay AID1159580 (chemical genetic matrix, 2015).
Screen size: about 5,500 compounds; about 2,000 (36%) were called active. Not shown: some 18% with an inconclusive outcome. Rule as the data show it: active = normalized growth mostly below about 0.91 (no sharp cut-off); inconclusive = no clear call, values can overlap the other calls; inactive = mostly above about 0.92. The list shows a part of the results.

Assay: chemical genetic growth profiling, strain panel (AID 1159580);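 also: tested at 20 µM; growth read once vehicle control cultures reached saturation at 30 °C; 1 = growth at the plate median or of vehicle wells; lower values mean less growth of the strain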
Conditions: growth OD

Measured: normalized growth

N#Cc1c(Cl)cccc1Cl
inactive: S. cerevisiae deletion strains, locus YJR075W, strain HOC1, stronger effect = lower value 1.02 | S. cerevisiae deletion strains, locus YKL009W, strain mrt4, stronger effect = lower value 1.02 | S. cerevisiae deletion strains, locus YKL068W, stronger effect = lower value 1.01 | S. cerevisiae deletion strains, locus YKL085W, strain MDH1 (second series), stronger effect = lower value 1.01 | S. cerevisiae deletion strains, locus YKL085W, strain MDH1, stronger effect = lower value 1.01 | S. cerevisiae deletion strains, locus YKL160W, strain elf1, stronger effect = lower value 0.981 | S. cerevisiae deletion strains, locus YKL190W, strain CNB1, stronger effect = lower value 1.02 | S. cerevisiae deletion strains, locus YKR001C, strain vps1, stronger effect = lower value 1.01 | S. cerevisiae deletion strains, locus YKR026C, strain gcn3, stronger effect = lower value 0.982 | S. cerevisiae deletion strains, locus YKR091W, strain srl3, stronger effect = lower value 0.978 | S. cerevisiae deletion strains, locus YLL001W, strain dnm1, stronger effect = lower value 0.988 | S. cerevisiae deletion strains, locus YLL026W, stronger effect = lower value 0.975 | S. cerevisiae deletion strains, locus YLL041C, strain sdh2, stronger effect = lower value 0.977 | S. cerevisiae deletion strains, locus YLR027C, strain aat2, stronger effect = lower value 0.959 | S. cerevisiae deletion strains, locus YLR039C, strain RIC1, stronger effect = lower value 1.01 | S. cerevisiae deletion strains, locus YLR058C, strain SHM2, stronger effect = lower value 1.02 | S. cerevisiae deletion strains, locus YLR102C, strain apc9, stronger effect = lower value 1.01 | S. cerevisiae deletion strains, locus YLR113W, strain HOG1, stronger effect = lower value 0.987 | S. cerevisiae deletion strains, locus YLR221C, strain rsa3, stronger effect = lower value 0.971 | S. cerevisiae deletion strains, locus YLR258W, strain gsy2, stronger effect = lower value 0.991 | S. cerevisiae deletion strains, locus YLR262C, strain YPT6 (second series), stronger effect = lower value 0.999 | S. cerevisiae deletion strains, locus YLR262C, strain YPT6, stronger effect = lower value 1.05 | S. cerevisiae deletion strains, locus YLR268W, strain sec22, stronger effect = lower value 0.999 | S. cerevisiae deletion strains, locus YLR320W, strain mms22, stronger effect = lower value 0.988 | S. cerevisiae deletion strains, locus YLR330W, strain CHS5, stronger effect = lower value 1.01 | S. cerevisiae deletion strains, locus YLR342W, strain FKS1 (second series), stronger effect = lower value 1.04 | S. cerevisiae deletion strains, locus YLR342W, strain FKS1, stronger effect = lower value 0.978 | S. cerevisiae deletion strains, locus YLR357W, strain rsc2, stronger effect = lower value 0.978 | S. cerevisiae deletion strains, locus YLR370C, strain arc18, stronger effect = lower value 0.965 | S. cerevisiae deletion strains, locus YLR371W, strain rom2, stronger effect = lower value 1.01 | S. cerevisiae deletion strains, locus YLR384C, strain iki3, stronger effect = lower value 0.975 | S. cerevisiae deletion strains, locus YLR418C, strain cdc73, stronger effect = lower value 1.01 | S. cerevisiae deletion strains, locus YML016C, strain PPZ1, stronger effect = lower value 1.01 | S. cerevisiae deletion strains, locus YML032C, strain rad52, stronger effect = lower value 1.02 | S. cerevisiae deletion strains, locus YML120C, strain ndi1, stronger effect = lower value 0.988 | S. cerevisiae deletion strains, locus YML124C, strain tub3, stronger effect = lower value 1.01 | S. cerevisiae deletion strains, locus YMR058W, strain fet3, stronger effect = lower value 0.968 | S. cerevisiae deletion strains, locus YMR078C, strain ctf18, stronger effect = lower value 1.02 | S. cerevisiae deletion strains, locus YMR125W, strain sto1, stronger effect = lower value 0.974 | S. cerevisiae deletion strains, locus YMR129W, stronger effect = lower value 1.01 | S. cerevisiae deletion strains, locus YMR205C, strain PFK2, stronger effect = lower value 1.01 | S. cerevisiae deletion strains, locus YMR223W, strain ubp8, stronger effect = lower value 1.01 | S. cerevisiae deletion strains, locus YMR231W, strain pep5, stronger effect = lower value 0.982 | S. cerevisiae deletion strains, locus YMR263W, strain SAP30, stronger effect = lower value 1.02 | S. cerevisiae deletion strains, locus YMR307W, strain GAS1, stronger effect = lower value 1.01 | S. cerevisiae deletion strains, locus YNL067W, strain RPL9B, stronger effect = lower value 1.01 | S. cerevisiae deletion strains, locus YNL071W, strain lat1, stronger effect = lower value 0.985 | S. cerevisiae deletion strains, locus YNL128W, strain TEP1, stronger effect = lower value 1.01 | S. cerevisiae deletion strains, locus YNL153C, strain GIM3, stronger effect = lower value 1.01 | S. cerevisiae deletion strains, locus YNL183C, strain NPR1, stronger effect = lower value 0.902 | S. cerevisiae deletion strains, locus YNL209W, strain ssb2, stronger effect = lower value 0.995 | S. cerevisiae deletion strains, locus YNL233W, strain BNI4, stronger effect = lower value 1.02 | S. cerevisiae deletion strains, locus YNL248C, strain rpa49, stronger effect = lower value 0.971 | S. cerevisiae deletion strains, locus YNL250W, strain rad50, stronger effect = lower value 1.02 | S. cerevisiae deletion strains, locus YNL271C, strain bni1, stronger effect = lower value 1.02 | S. cerevisiae deletion strains, locus YNL298W, strain CLA4, stronger effect = lower value 1.02 | S. cerevisiae deletion strains, locus YNL307C, strain MCK1, stronger effect = lower value 1.01 | S. cerevisiae deletion strains, locus YNL322C, strain KRE1 (second series), stronger effect = lower value 0.978 | S. cerevisiae deletion strains, locus YNL322C, strain KRE1, stronger effect = lower value 1.01 | S. cerevisiae deletion strains, locus YNR049C, strain mso1, stronger effect = lower value 0.958 | S. cerevisiae deletion strains, locus YNR052C, strain pop2, stronger effect = lower value 1.02 | S. cerevisiae deletion strains, locus YOL006C, strain TOP1, stronger effect = lower value 1.04 | S. cerevisiae deletion strains, locus YOL012C, strain htz1 1.37 | S. cerevisiae deletion strains, locus YOL147C, strain pex11, stronger effect = lower value 1.01 | S. cerevisiae deletion strains, locus YOR001W, strain rrp6, stronger effect = lower value 0.993 | S. cerevisiae deletion strains, locus YOR061W, strain CKA2, stronger effect = lower value 1.01 | S. cerevisiae deletion strains, locus YOR069W, strain VPS5, stronger effect = lower value 1 | S. cerevisiae deletion strains, locus YOR070C, strain gyp1, stronger effect = lower value 0.991 | S. cerevisiae deletion strains, locus YOR080W, strain dia2, stronger effect = lower value 0.963 | S. cerevisiae deletion strains, locus YOR083W, strain WHI5, stronger effect = lower value 0.974 | S. cerevisiae deletion strains, locus YOR106W, strain vam3, stronger effect = lower value 0.974 | S. cerevisiae deletion strains, locus YOR136W, strain idh2, stronger effect = lower value 1.01 | S. cerevisiae deletion strains, locus YOR144C, strain elg1, stronger effect = lower value 1.01 | S. cerevisiae deletion strains, locus YOR184W, strain ser1, stronger effect = lower value 1.03 | S. cerevisiae deletion strains, locus YOR231W, strain MKK1, stronger effect = lower value 0.966 | S. cerevisiae deletion strains, locus YOR265W, strain rbl2, stronger effect = lower value 0.966 | S. cerevisiae deletion strains, locus YOR270C, strain vph1, stronger effect = lower value 1.01 | S. cerevisiae deletion strains, locus YOR290C, strain snf2, stronger effect = lower value 0.985 | S. cerevisiae deletion strains, locus YOR316C, strain cot1, stronger effect = lower value 1.01 | S. cerevisiae deletion strains, locus YPL051W, strain arl3, stronger effect = lower value 0.995 | S. cerevisiae deletion strains, locus YPL055C, strain LGE1, stronger effect = lower value 1.05 | S. cerevisiae deletion strains, locus YPL078C, strain atp4, stronger effect = lower value 0.984 | S. cerevisiae deletion strains, locus YPL106C, strain sse1, stronger effect = lower value 0.975 | S. cerevisiae deletion strains, locus YPL240C, strain hsp82, stronger effect = lower value 0.979 | S. cerevisiae deletion strains, locus YPL241C, strain CIN2, stronger effect = lower value 1.01 | S. cerevisiae deletion strains, locus YPL256C, strain CLN2, stronger effect = lower value 0.968 | S. cerevisiae deletion strains, locus YPR119W, strain clb2, stronger effect = lower value 1.01 | S. cerevisiae deletion strains, locus YPR141C, strain kar3, stronger effect = lower value 1.02 | S. cerevisiae deletion strains, locus YPR163C, strain tif3, stronger effect = lower value 1.02 | S. cerevisiae deletion strains, locus YPR167C, strain met16, stronger effect = lower value 1.02 | S. cerevisiae deletion strains, strain wtn01, stronger effect = lower value 1.02 | S. cerevisiae strains, strain wild type, stronger effect = lower value 1.01
